Measured values published in ChEMBL document CHEMBL1961873, “Compounds: GSK PKIS; Assays: Nanosyn kinase panel” (2012).
“And” between values parts separate entries of the source, which are not always exact repeats. Equal entries are not always repeated.

Tests used:
[1] = molecular target: T1, Tyrosine-protein kinase receptor TYRO3 (Homo sapiens) (UniProt Q06418); conditions: at 1 µM
T1 sequence (whole entry): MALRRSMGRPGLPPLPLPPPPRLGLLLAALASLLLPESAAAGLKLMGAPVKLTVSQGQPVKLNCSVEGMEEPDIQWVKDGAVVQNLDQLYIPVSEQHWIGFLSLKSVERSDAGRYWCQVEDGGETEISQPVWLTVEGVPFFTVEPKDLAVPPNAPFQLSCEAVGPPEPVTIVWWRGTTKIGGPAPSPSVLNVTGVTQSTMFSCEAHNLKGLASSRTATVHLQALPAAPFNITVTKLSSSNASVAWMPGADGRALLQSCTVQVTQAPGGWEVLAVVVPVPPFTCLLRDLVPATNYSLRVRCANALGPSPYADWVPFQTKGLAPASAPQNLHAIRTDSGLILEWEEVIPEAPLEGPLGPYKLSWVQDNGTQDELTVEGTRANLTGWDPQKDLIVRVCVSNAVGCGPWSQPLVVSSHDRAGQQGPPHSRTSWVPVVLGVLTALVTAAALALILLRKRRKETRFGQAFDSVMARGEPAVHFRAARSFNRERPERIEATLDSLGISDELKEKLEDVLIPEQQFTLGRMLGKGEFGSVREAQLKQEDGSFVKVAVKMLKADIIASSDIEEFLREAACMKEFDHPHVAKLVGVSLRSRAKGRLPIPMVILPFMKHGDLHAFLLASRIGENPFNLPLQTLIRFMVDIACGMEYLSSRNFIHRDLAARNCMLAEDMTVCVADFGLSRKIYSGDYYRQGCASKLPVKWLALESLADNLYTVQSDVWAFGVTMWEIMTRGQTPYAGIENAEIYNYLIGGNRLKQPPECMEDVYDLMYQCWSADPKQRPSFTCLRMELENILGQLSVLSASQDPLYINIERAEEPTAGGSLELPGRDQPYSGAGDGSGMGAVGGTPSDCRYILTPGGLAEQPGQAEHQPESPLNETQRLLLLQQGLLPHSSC

[2] = molecular target: Tyrosine-protein kinase Yes (Homo sapiens) (UniProt P07947); conditions: at 0.1 µM
Chain of Tyrosine-protein kinase Yes (Homo sapiens) (P07947 2-543 limits assumed): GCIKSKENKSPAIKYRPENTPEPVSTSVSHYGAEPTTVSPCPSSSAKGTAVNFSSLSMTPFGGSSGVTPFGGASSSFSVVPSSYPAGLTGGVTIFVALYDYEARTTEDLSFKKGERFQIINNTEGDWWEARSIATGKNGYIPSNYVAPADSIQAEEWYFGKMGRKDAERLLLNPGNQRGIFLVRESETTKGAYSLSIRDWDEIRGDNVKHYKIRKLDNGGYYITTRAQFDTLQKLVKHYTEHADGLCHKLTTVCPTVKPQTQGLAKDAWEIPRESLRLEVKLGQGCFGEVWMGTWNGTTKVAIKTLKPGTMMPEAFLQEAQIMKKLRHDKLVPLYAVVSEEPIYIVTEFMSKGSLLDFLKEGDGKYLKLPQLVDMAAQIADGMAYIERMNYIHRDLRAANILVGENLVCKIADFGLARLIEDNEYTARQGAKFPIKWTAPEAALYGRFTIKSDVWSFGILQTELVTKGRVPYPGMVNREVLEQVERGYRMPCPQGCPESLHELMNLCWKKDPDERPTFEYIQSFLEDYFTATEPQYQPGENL

[3] = molecular target: Tyrosine-protein kinase Yes (Homo sapiens) (UniProt P07947); conditions: at 1 µM
[4] = molecular target: T2, Tyrosine-protein kinase ZAP-70 (Homo sapiens) (UniProt P43403); conditions: at 0.1 µM
T2 sequence (whole entry): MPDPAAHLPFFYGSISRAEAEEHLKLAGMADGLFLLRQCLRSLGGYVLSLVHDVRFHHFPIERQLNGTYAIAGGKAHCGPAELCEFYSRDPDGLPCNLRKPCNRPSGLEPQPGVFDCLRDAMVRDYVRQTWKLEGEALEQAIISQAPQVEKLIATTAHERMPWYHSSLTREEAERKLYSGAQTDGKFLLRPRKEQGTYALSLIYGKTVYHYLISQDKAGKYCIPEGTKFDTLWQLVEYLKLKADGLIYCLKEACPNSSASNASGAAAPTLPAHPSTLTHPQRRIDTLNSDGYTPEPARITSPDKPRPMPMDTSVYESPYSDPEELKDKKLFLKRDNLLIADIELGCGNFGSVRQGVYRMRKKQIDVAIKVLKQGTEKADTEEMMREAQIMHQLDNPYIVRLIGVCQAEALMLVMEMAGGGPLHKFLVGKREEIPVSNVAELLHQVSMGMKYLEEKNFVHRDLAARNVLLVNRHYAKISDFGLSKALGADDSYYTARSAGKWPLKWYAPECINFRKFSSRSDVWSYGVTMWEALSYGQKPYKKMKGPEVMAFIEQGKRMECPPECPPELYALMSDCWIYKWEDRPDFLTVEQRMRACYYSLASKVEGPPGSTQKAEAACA

[5] = molecular target: T2, Tyrosine-protein kinase ZAP-70 (Homo sapiens); conditions: at 1 µM
[6] = molecular target: Serine/threonine-protein kinase B-raf (Homo sapiens) (UniProt P15056); conditions: at 0.1 µM
Chain of Serine/threonine-protein kinase B-raf (Homo sapiens) (P15056 whole entry): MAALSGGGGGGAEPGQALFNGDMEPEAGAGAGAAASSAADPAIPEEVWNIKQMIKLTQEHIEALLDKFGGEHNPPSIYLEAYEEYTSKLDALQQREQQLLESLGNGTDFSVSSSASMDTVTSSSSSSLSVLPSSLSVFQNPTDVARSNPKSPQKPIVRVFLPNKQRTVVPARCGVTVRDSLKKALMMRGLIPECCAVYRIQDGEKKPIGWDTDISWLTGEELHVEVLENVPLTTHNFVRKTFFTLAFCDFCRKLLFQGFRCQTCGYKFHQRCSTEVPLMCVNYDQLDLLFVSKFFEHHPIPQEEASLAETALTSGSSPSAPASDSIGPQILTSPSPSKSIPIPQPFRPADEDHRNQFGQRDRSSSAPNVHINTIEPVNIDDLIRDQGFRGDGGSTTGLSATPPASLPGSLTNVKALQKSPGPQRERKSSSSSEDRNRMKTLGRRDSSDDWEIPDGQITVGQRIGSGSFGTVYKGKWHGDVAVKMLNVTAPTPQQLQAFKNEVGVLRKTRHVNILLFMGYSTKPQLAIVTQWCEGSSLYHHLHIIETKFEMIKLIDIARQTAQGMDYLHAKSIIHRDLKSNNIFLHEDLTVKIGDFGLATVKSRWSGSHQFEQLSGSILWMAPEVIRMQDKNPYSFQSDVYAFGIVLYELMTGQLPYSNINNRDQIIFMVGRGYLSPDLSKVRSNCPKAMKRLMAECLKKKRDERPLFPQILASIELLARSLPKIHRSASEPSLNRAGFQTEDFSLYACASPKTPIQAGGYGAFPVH

[7] = molecular target: Serine/threonine-protein kinase B-raf (Homo sapiens) (UniProt P15056); conditions: at 1 µM
[8] = system: Serine/threonine-protein kinase B-raf (Homo sapiens), P15056 [V600E]; conditions: at 0.1 µM
Chain of Serine/threonine-protein kinase B-raf (Homo sapiens), P15056 [V600E] (P15056 whole entry V600E): as the sequence (P15056 whole entry) above, with V600E counted along it

[9] = system: Serine/threonine-protein kinase B-raf (Homo sapiens), P15056 [V600E]; conditions: at 1 µM
[10] = molecular target: RAF proto-oncogene serine/threonine-protein kinase (Homo sapiens) (UniProt P04049); conditions: at 0.1 µM;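 further: values are mean CRAF kinase inhibition from profiling of the GSK Published Kinase Inhibitor Set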
Chain of RAF proto-oncogene serine/threonine-protein kinase (Homo sapiens) (P04049 whole entry): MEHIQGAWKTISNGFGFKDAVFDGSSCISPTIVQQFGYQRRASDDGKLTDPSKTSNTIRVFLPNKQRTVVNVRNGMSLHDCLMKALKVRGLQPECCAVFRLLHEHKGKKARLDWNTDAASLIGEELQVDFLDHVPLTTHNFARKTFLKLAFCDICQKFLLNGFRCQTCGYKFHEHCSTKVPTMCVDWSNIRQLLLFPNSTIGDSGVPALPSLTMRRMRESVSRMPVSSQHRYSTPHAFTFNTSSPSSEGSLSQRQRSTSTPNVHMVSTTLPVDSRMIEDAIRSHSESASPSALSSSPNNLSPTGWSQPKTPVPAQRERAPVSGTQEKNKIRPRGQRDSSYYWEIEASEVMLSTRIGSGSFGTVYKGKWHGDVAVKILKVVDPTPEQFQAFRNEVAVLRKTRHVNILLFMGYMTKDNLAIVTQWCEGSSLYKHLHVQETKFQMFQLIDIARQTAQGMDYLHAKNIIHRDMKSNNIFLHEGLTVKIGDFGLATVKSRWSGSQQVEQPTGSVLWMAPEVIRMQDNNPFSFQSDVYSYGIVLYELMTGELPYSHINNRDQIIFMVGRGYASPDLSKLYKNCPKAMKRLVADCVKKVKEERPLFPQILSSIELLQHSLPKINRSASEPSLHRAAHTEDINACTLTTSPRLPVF

SMILES	inhibition [1]	inhibition [2]	inhibition [3]	inhibition [4]	inhibition [5]	inhibition [6]	inhibition [7]	inhibition [8]	inhibition [9]	inhibition [10]
NS(=O)(=O)c1ccc(N/N=C2\C(=O)Nc3cccc(CCc4ccncc4)c32)cc1	2.17%	4.12%	11.4%	-0.82%	13.7%	1.54%	1.46%	3.22%	2.2%	-0.07%
Cc1ccc(-c2cc3c(NC(=O)C4CC4)ncnc3o2)cc1	47.8%	6%	23.7%	1.07%	3.18%	4.57%	4.6%	4.47%	4.89%	-0.84%
CNC(=O)c1cncc(/C=C/c2ccccc2C)c1	3.96%	4.29%	9.93%	1.58%	2.36%	6.43%	7.91%	6.48%	6.88%	5.82%
COc1cccc(-n2ncc3c(N/N=C/c4ccc(C(=O)NCCN(C)C)cc4)ncnc32)c1	60.6%	58.5%	86%	-2.3%	4.14%	11.1%	27.8%	9.71%	23.6%	2.11%
Cc1cc(O)cc(C)c1/C=C/c1cncc(C(N)=O)c1	6.32%	6.53%	32.2%	2.11%	2.46%	4.77%	11.2%	3.8%	8.78%	-1.23%
N#Cc1ccc2c(-c3ccnc(NC4CC4)n3)c(-c3ccc(F)cc3)nn2c1	0.69%	2.22%	3.79%	-2.8%	1.15%	2.6%	5.81%	2.7%	4.72%	-0.7%
Fc1cccc(COc2ccc(Nc3ncncc3C#Cc3ccccc3)cc2Cl)c1	9.44%	4.11%	3.65%	2.29%	1.11%	6.77%	4.45%	6.66%	5.53%	-0.3%
CC(C)c1ccc(-c2cc(-c3c[nH]nc3-c3ccccn3)ccn2)cc1	2.71%	0.42%	0.34%	1.32%	1.31%	0.6%	3.57%	0%	3.39%	1.14%
NC(=O)c1ccc2c(-c3ccnc(NCCCO)n3)c(-c3ccc(F)cc3)nn2c1	3.98%	2.77%	10.9%	1.7%	1.63%	10.9%	22.2%	9.67%	19.7%	-3.29%
O=C1Nc2ccccc2/C1=C1\CCc2cc(O)ccc21	18.8%	3.94%	13.6%	3.48%	7.74%	6.96%	9.83%	8.49%	8.96%	0.39%
CN(c1ccc(NC(=O)NCCN2CCOCC2)cc1)c1ccnc(Nc2ccc(CS(C)(=O)=O)cc2)n1	6.95%	1.4%	8.5%	0.58%	2.72%	4.55%	7.4%	3.94%	7.38%	6.1%
CCN1CCC(C(=O)Nc2n[nH]c3nnc(-c4cccc(F)c4F)cc23)CC1	1.67%	2.36%	-0.1%	-1.24%	2.19%	-0.36%	0.01%	1.12%	1.24%	-4.36%
COc1c(C(N)=O)cc(-c2ccc(Cl)cc2)cc1-c1ccc(S(N)(=O)=O)cc1	2.96%	1.57%	4.52%	2.39%	4.12%	6.5%	8.57%	4.06%	3.68%	2.31%
Cc1c2ccc(N(C)c3ccnc(Nc4cccc(S(N)(=O)=O)c4)n3)cc2nn1C	16.1%	14.9%	62.8%	0.81%	11.5%	9.33%	9.79%	8.28%	12.5%	-1.01%
Nc1nccc(-c2c(-c3ccc(F)cc3)ncn2C2CCNCC2)n1	1.14% and -0.71%	-1.29% and 0.36%	11.9% and 16.2%	1.4% and 0.85%	-2.69% and 1.59%	-2.89% and 1.95%	-0.2% and 7.76%	-4.19% and 1.23%	0.9% and 7.41%	-3.57% and -1.58%
CNC(=O)c1ncccc1Nc1nc(Nc2cc3c(cc2OC)CCCN3C(=O)CN(C)C)nc2[nH]ccc12	5.61%	0.73%	-1.63%	-0.5%	2.99%	4.31%	4.44%	5.35%	9.32%	-1.22%

SMILES	inhibition [1]	inhibition [2]	inhibition [3]	inhibition [4]	inhibition [5]	inhibition [6]	inhibition [7]	inhibition [8]	inhibition [9]	inhibition [10]
COc1cccc(Nc2nccc(-c3cnn4ncccc34)n2)c1	21.2%	3.57%	20.5%	2.31%	11.7%	5.24%	31.6%	4.52%	30.7%	2.53%
Cc1cc(O)cc(C)c1/C=C/c1cncc(C(=O)OC(C)(C)C)c1	4.32%	5.5%	31.1%	1.34%	1.02%	4.14%	7.71%	3.83%	6.09%	3.1%
COC(=O)Nc1nc2cc(Oc3ccc(NC(=O)Nc4ccccc4)cc3)ccc2[nH]1	4.81%	0.64%	4.69%	0.7%	1.28%	4.74%	4.26%	5.49%	5%	-5.27%
CC1=C(C(=O)Nc2ccc3[nH]nc(C)c3c2)C(c2ccc(C(F)(F)F)cc2)CC(=O)N1 (stereo not given)	2.61%	2.7%	11.8%	0.65%	2.13%	6.25%	38.8%	5.77%	37.9%	3.79%
CC1(C)CC(n2cnc(-c3ccc(F)cc3)c2-c2ccnc(N)n2)CC(C)(C)N1	5.65%	0.2%	7.25%	0.52%	2.37%	1.97%	1.13%	1.52%	0.8%	6.47%
O=C(O[C@H]1CN[C@H](C#Cc2cc3ncnc(Nc4ccc5c(ccn5Cc5cc(F)ccc5F)c4)c3s2)C1)N1CCOCC1	3.08%	0.85%	8.22%	0.89%	2.72%	6%	6.76%	6.11%	6.31%	1.88%
CS(=O)(=O)Nc1ccc(-c2cc(-c3ccccc3)cc(C(N)=O)c2N)cc1	0.42%	0.79%	4.67%	-2.43%	-3.4%	2.34%	3.97%	2.93%	3.58%	-0.86%
N#Cc1cccc(Nc2ncc(-c3ccccc3)o2)c1	6.8%	2.87%	17.7%	0.3%	1.57%	3.08%	3.51%	3.18%	4.57%	-1.08%
COc1ccc2ncn(-c3cc(O[C@H](C)c4ccccc4C(F)(F)F)c(C(N)=O)s3)c2c1	2.75%	-2.36%	1.07%	2.16%	2.62%	-0.46%	-2.23%	-1.03%	-0.82%	-0.27%
CCS(=O)(=O)c1ccc(OC)c(Nc2ncc(-c3cccc(F)c3)o2)c1	26.2%	75.9%	96.3%	1.94%	5.25%	7.42%	10%	4.95%	4.95%	1.22%
COc1ccc(Nc2ncc(-c3ccccc3)o2)cc1OC	4.23%	7%	35.7%	1.28%	1.27%	-1.46%	1.35%	0.52%	2.34%	-0.64%
CN1CCC(n2cnc(-c3ccc(F)cc3)c2-c2ccnc(NCCO)n2)CC1	5.81%	2.55%	8.81%	2.9%	-0.3%	5.28%	8.68%	4.16%	8.41%	-1.57%
c1cnn2ncc(-c3ccnc(NCCCN4CCOCC4)n3)c2c1	2.64%	2.68%	0.1%	2.13%	2.9%	5.35%	7.07%	5.41%	5.03%	2.81%
CS(=O)(=O)CCNCc1ccoc1-c1ccc2ncnc(Nc3ccc(OCc4ccccc4)cc3)c2c1	3.68%	4.12%	21.9%	-0.82%	2.26%	1.03%	1.49%	1.75%	1.31%	-1.29%
CN1CCC(C(=O)Nc2n[nH]c3nc(-c4ccc(O)cc4)c(Br)cc23)CC1	7.08% and 4.86%	4% and 0.88%	10.6% and 3.33%	-0.14% and 0.65%	2.21% and 2.11%	9.05% and 4.77%	16% and 14.5%	9.4% and 4.5%	13.8% and 8.76%	13% and -0.38%
